VLA-4 inh: inhibition in human VLA-4 binding assay, primary screen, VLA-4 allosteric modulator project, MLPCN library, flow cytometry, VLA-4 expressing cells; Integrin alpha-4 (Homo sapiens), P13612; ligand binding flow cytometry; inhibition, % (about 7 µM as worked out from the volumes in the protocol); hit rate 0.2% among 330,000; in the data active = inhibition above about 50%
MEKK3 PB1 HTS: modulators of MEKK3-MEK5 PB1 binding, primary screen, biochemical, wildtype MEKK3, multiplex bead flow cytometry, Alexa488-MEK5; binding response (% of control), % at 10 µM; bead-based flow cytometry, Alexa488-MEK5 binding to MEKK3; actives lie on both sides; 0 = blocked by unlabeled MEK5, 100 = vehicle; hit rate 1.4% among 290,000;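 active = binding response more than 3 SD above or below the average of its plate-row segment, actives on both sides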;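 note: Alexa488 bead fluorescence after subtracting the streptavidin-only scavenger bead signal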
Target sequence (Q99759 whole entry, looked up): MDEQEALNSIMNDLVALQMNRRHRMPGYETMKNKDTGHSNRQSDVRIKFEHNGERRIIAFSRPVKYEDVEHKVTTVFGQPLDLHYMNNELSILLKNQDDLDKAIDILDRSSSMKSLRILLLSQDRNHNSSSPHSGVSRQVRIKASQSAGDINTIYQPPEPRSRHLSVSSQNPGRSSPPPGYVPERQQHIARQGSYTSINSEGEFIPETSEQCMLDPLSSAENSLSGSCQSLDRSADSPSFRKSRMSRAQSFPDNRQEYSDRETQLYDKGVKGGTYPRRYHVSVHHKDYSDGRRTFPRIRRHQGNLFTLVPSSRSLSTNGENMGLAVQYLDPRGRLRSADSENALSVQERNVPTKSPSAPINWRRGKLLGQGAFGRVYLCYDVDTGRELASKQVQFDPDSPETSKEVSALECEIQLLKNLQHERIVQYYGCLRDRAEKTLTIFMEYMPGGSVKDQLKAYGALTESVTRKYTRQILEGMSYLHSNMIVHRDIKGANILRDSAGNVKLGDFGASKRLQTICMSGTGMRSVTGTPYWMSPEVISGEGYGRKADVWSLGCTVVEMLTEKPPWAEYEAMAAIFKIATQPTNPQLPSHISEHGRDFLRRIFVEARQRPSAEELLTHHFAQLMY
MEKK2wt PB1 HTS: modulators of MEK5 binding to wildtype MEKK2, primary screen, biochemical, multiplex bead flow cytometry, Alexa488-MEK5 | hit rate 1.1% among 290,000 | binding response (% of control), % at 10 µM | Mitogen-activated protein kinase kinase kinase 2 (Homo sapiens), Q9Y2U5 | AID 1531, 2009 | Alexa488-MEK5 binding to MEKK2 WT; actives lie on both sides; in the data active = binding response below about 67% or above about 130%
MEKK2 mut-MEK5: MEK5 binding signal on mutant MEKK2 PB1, primary screen, biochemical, multiplex bead flow cytometry, Alexa488-MEK5; Alexa488-MEK5 binding to MEKK2 mutant; percent response, % at 10 µM; hit rate 0.35% among 290,000; AID 1530, 2009; in the data active = percent response above about 24%, passing the limit was not always enough
MEKK2wt confirm: modulators of MEK5 binding to wildtype MEKK2, confirmation, biochemical, single concentration, multiplex bead flow cytometry; Alexa488-MEK5 binding to MEKK2 WT; actives lie on both sides; AID 1892, 2009; hit rate 2.4% among 5,900; binding response (% of control), % at 10 µM; shares compounds with MEKK3 PB1 HTS; in the data active = binding response below about 16% or above about 210%; inactive = in between
MEKK2mut confirm: mutant MEKK2 PB1-MEK5 binding signal retest – biochemical, single concentration, multiplex bead flow cytometry, confirmation; percent response, % at 10 µM; Alexa488-MEK5 binding to MEKK2 mutant; shares compounds with MEKK3 PB1 HTS; hit rate 2% among 5,900; in the data active = percent response mostly above about 71%, no sharp cut-off; inactive = mostly below about 38%;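 note: higher means compound restores mutant binding toward wildtype level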
MEKK3 confirm: MEKK3 wild-type PB1 binding to MEK5, inhibitors, confirmation, biochemical, bead multiplex flow cytometry, single concentration, wildtype. hit rate 1.8% among 5,900. AID 1894, 2009. binding response (% of control), % at 10 µM. shares compounds with MEKK3 PB1 HTS. Alexa488-MEK5 binding to MEKK3; hits give low values;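 active = binding response below 72% of control, or above a set upper limit, though filed actives all read lower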;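 note: 100% = DMSO only wells and 0% = binding blocked by excess unlabeled MEK5; lower values mean stronger disruption of MEK5 binding to MEKK3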
Starred values were filed as active, the others as inactive; · = no result shown; [ ] = dose if it differs, or a comment. In the library only some 2.2% were active in any assay of this set; here they are far more common.

SMILES | VLA-4 inh | MEKK3 PB1 HTS | MEKK2wt PB1 HTS | MEKK2 mut-MEK5 | MEKK2wt confirm | MEKK2mut confirm | MEKK3 confirm
C#CCOc1coc(COC(=O)c2ccccc2)cc1=O | 7 | 112 | 114 | 6 | · | · | ·
Cc1cc(C2N=C(N)Nc3nc4ccccc4n32)c(C)n1-c1ccccc1Cl (centres undefined) | 8 | 113 | 138* | 26* | 148 | 17 | 96
O=C(COc1ccc(S(=O)(=O)N2CCOCC2)cc1)NCCN1CCOCC1 | -8 | 104 | 104 | 3 | · | · | ·
COc1cc([N+](=O)[O-])ccc1NC(=O)CC1SC(=Nc2ccc(F)cc2)N(CCC2=CCCCC2)C1=O (centres undefined) | -5 | 112 | 97 | -1 | · | · | ·
CC(C)(C)CN1CCN(CC#Cc2ccccc2)CC1CCO (centres undefined) | -4 | 106 | 107 | 1 | · | · | ·
CCCS(=O)(=O)N1CCN(CC2CC3C=CC2C3)CC1 (centres undefined) | -4 | 108 | 104 | 24* | 106 | 12 | 108
CCNc1nc(NC(C)C)nc(Oc2ccc(=O)n(C)n2)n1 | 14 | 105 | 107 | 9 | · | · | ·
CCN(CCNCC(O)COc1ccccc1C(C)C)c1cccc(C)c1 (centres undefined) | 20 | 109 | 174* | 44* | 169 | 29 | 95
CCOC(=O)C1CCN(CC(O)COc2ccc(C(C)(C)CC)cc2)CC1 (centres undefined) | 6 | 2.0*[inhibitor] | 0.0*[inhibitor] | -21 | 124 | 13 | 110
O=S(=O)(c1ccccc1)N1CCN(C(=S)Nc2ccc(F)cc2)CC1 | 13 | 134* | 103 | 0 | 100 | 5 | 99
CCOc1ccc(NC(=O)c2ccc(NC(=O)c3cn4c5c(c(N6CCN(C)CC6)c(F)cc5c3=O)OCC4C)cc2)cc1 (centres undefined) | -7 | 45*[inhibitor] | 70 | -8 | 181 | 40 | 85
CC(=O)N1N=C(c2ccccc2)CC1c1ccc(F)cc1 (centres undefined) | 2 | 105 | 107 | 4 | · | · | ·
CC1(C)CC(NC(=O)c2ccccc2F)CC(C)(C)N1 | -21 | 104 | 104 | 10 | · | · | ·
Cn1cc(C(=O)c2cccc(Cl)c2)cc1/C=N\O | -1 | 42*[inhibitor] | 59 | -12 | 99 | 4 | 98
CCOc1ccc(S(=O)(=O)N2CCOCC2)cc1NS(=O)(=O)c1ccc(OC)c([N+](=O)[O-])c1 | 9 | · | · | · | · | · | ·
COc1cccc(C(=O)N(CN2CCCC2=O)c2ccccc2OC)c1 | 5 | 95 | 94 | -2 | · | · | ·
Cc1cc(C)c2sc(N(CCCN(C)C)C(=O)COc3ccc(Cl)cc3)nc2c1 | 12 | 113 | 246* | 55* | 192 | 50 | 104
Cc1ccc2nc(/C(C#N)=C\c3ccc(N4CCOCC4)o3)[nH]c2c1 | -194 | 103 | 46*[inhibitor] | 26* | 112 | 12 | 108
COC(=O)c1c(NC(=O)COC(=O)CCc2ccc(S(=O)(=O)N3CCOCC3)cc2)sc2c1CCC2 | 19 | 136* | 104 | 0 | 95 | -8 | 101
CC(C)CNC1CS(=O)(=O)CC1O (centres undefined) | 5 | 89 | 82 | -21 | · | · | ·
CNC(=O)CCc1[nH]c2ccccc2c1Sc1ccccc1 | -3 | 160* | 105 | 1 | 100 | -2 | 101
CC(=O)Nc1ccc(S(=O)(=O)NCc2ccc3[nH]c(C)cc3c2)cc1 | -1 | 80*[inhibitor] | 72*[inhibitor] | -9 | 83 | 2 | 94
O=C(N/N=C/c1cc2c(cc1Br)OCO2)c1ccccn1 | 6 | 108 | 102 | -1 | · | · | ·
CSC1=NC(=O)/C(=C\c2cccc3ccccc23)S1 | -17 | 115 | 103 | 0 | · | · | ·
CC1(C)CC(NC(=O)C2CCC(=O)N(Cc3ccccc3F)C2)CC(C)(C)C1 (centres undefined) | · | 103 | 105 | 3 | · | · | ·
SMILES | VLA-4 inh | MEKK3 PB1 HTS | MEKK2wt PB1 HTS | MEKK2 mut-MEK5 | MEKK2wt confirm | MEKK2mut confirm | MEKK3 confirm
CC(C)N1CCN(Cc2coc3ccccc3c2=O)CC1CCO (centres undefined) | -6 | 131* | 120 | 0 | 76 | -22 | 64*
O=C(Nc1ccc2c(c1)OCO2)c1ccc(N2CCCC2)c([N+](=O)[O-])c1 | 0 | 97 | 102 | 4 | · | · | ·
Cc1ccc(C)c(-n2nnnc2SCC(=O)NCC2CCCO2)c1 (centres undefined) | 5 | · | · | · | · | · | ·
O=C(CS(=O)(=O)c1ccccc1)Nc1nccs1 | -2 | 96 | 95 | -5 | · | · | ·
COC(=O)/C=C/CC(C)OS(N)(=O)=O (centres undefined) | 0 | 98 | 152* | 7 | 96 | -7 | 90
O=c1c([N+](=O)[O-])c[nH]c2ccccc12 | -1 | 135* | 106 | 0 | 99 | 1 | 101
CN(C)c1ccc(/C=C2\SC(=S)N(Nc3ncc(C(F)(F)F)cc3Cl)C2=O)cc1 | · | 97 | 305* | 309* | 34 | -35 | 56*
CCOC(=O)c1c(CN2CCN(C)CC2)n(-c2ccccc2)c2cc(Br)c(O)cc12 | 27 | 103 | 130 | 13 | · | · | ·
C#CCn1cc(C=C2C(=O)c3ccccc3C2=O)c2ccccc21 | · | 36*[inhibitor] | 80 | -1 | 91 | -4 | 101
c1ccc(CN2CCC(Nc3ncnc4sccc34)CC2)cc1 | -9 | 105 | 129 | 51* | 125 | 12 | 103
O=C(NNC1=C(C(=O)C(F)(F)F)CCC1)c1ccc(Br)cc1 | -3 | 125* | 124 | 25* | 101 | 2 | 101
O=C1N=C(N2CCN(c3ccccc3)CC2)S/C1=C\c1cn[nH]c1-c1ccccc1 | 11 | 105 | 100 | 0 | · | · | ·
COc1cc(CCCN2C(=S)NC[C@@H]2c2ccccc2)cc(OC)c1OC | 37 | 80*[inhibitor] | 97 | 0 | 107 | 9 | 108
COc1ccc(OC)c(NC(=O)CC2SC(=Nc3ccc(F)cc3)N(CCC3=CCCCC3)C2=O)c1 (centres undefined) | 19 | 139* | 102 | 0 | 81 | -44 | 83
